Among the data in PubChem BioAssay (NCI) are growth values, retold here.

The panel holds about 83,000 compounds, 20% with a hit somewhere; the sample as a whole holds those more often.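 For each line, cells grew in 96-well plates with the test compound present at a single concentration for 48 hours.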 Calls of active or inactive are those of the source. How the source made its calls: active means growth percent below 10; inactive means the rest.

The test system of the assay is MDA-MB-468 breast. Briefly: NCI-60 one-dose screen, 48 h (100 = growth as untreated, 0 = no growth, -100 = all killed). The conditions noted are these: 10 µM unless noted.
Turning to `C=CCn1c(C)nc2ccc(Nc3nc(Nc4ccc5nc(C)n(CC=C)c5c4)c4ccccc4n3)cc21`, the growth is -92.8% (active).

Consider `O=C(Nc1ccc(N2CCNCC2)cn1)c1[nH]ncc1Nc1ncnc2sccc12`, for which the growth is -59.5% (active).

Take `C#Cc1ccc(-n2c(/C=C/c3ccc(O)cc3)nc3ncccc3c2=O)cc1`: the growth is -10.6% (active).

In the case of `O=C1/C(=C/c2ccc(O)c(O)c2)COc2ccc(-c3ccccc3)cc21`, the growth was 6.16% (active).

As for `c1ccc2nc(Cn3c[n+](Cc4ccc5ccccc5n4)c4ccccc43)ccc2c1`, the growth is -19.3% (active).

`c1cnc2[nH]cc(-c3csc(-c4cn(CCCN5CCCCC5)c5ccccc45)n3)c2c1`: the growth was 70.2% (inactive).

As for `CCN(CC)c1ccc(/C=N/NC(=O)c2ccc(S(N)(=O)=O)cc2)c(O)c1`, the growth is -0.911% (active).

In the case of `CC(C)(C)C1CCC(=NO)CC1` (centres undefined), the growth is 94% (inactive).

Consider `COc1ccc(CCNc2nc3c(c(=O)n(Cc4ccc(Br)cc4)c(=O)n3C)n2C)cc1OC`, for which the growth was 109% (inactive).

With `COc1cc(NC(=O)c2sc3nc4c(cc3c2N)C(O)CCC4)cc(OC)c1` (centres undefined), the growth is 54% (inactive).

As to `C=C1C(=O)O[C@H]2[C@H]1CC/C(COC(=O)c1ccc(Cl)nc1)=C\CC[C@@]1(C)O[C@@H]21`, the growth was -25.1% (active).

Regarding `OCCn1cc(-c2nc(-c3c[nH]c4ncccc34)cs2)c2ccccc21`, the growth was 4.37% (active).

Take `CCN(CC)CCCCCCNc1cc(OC)cc2cccnc12`: the growth was 23.4% (inactive).

With `O=C(/C=C/c1cn(-c2ccccc2)nc1-c1ccc([N+](=O)[O-])cc1)c1ccc(Cl)cc1`, the growth is 39.5% (inactive).
